As usually defined, the inhibition is the change of the read-out against control, counted positive when it falls.

SMILES strings stand for the structures. The source made the active and inactive calls.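 Rule for the calls, unless noted: active = a full or partial loss of lipid-probe fluorescence in the fish gall bladder, intestine or both, judged by eye; inactive = no fluorescence loss, or compound toxic to the fish.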

This note sets out measurements from PubChem BioAssay.

Test [1] can be described thus: inhibitors of TNFa-induced NFkB p65 translocation, primary screen, imaging, HUVEC, MLSMR starter and 10KST1 sets (AID 438;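 active = inhibition above 20% together with a positive visual image hit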;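 note: compound added about 3h40 before a 20 min TNFalpha stimulation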;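 for inhibition: signal is the nuclear over cytoplasmic p65 intensity ratio per well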). As to conditions: HUVEC TNFa-induced p65 nuclear translocation; cell count: measured here: nuclei count (cytotoxicity indicator), at 2.08 µM unless noted; inhibition: at 2 µM, stronger effect = higher value unless noted.
A short description of test [2]: inhibitors of E-selectin induction by TNFa, primary screen, imaging, HUVEC, immunofluorescence, MLSMR starter and 10KST1 sets (AID 487;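 active = visually confirmed hit in the image check and inhibition above 20%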;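 for inhibition: signal is fraction of cell area covered by stained E-selectin grains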;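 for nuclei count: 100% = median nuclei count of all wells on the same plate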). As to conditions: HUVEC TNFalpha-induced E-selectin immunofluorescence imaging, at 2 µM; inhibition: stronger effect = higher value; nuclei count: measured here: cell number, toxicity.
A short description of test [3]: DUSP6 inhibitors restoring Erk phosphorylation by chemical complementation, primary imaging in DUSP6-transfected HeLa (AID 609;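 active = compounds giving at least 50% inhibition in the cell-based MKP-3 phosphatase rescue imaging test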;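 for inhibition: phospho-Erk level distribution per well compared with pooled transfected vehicle control wells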). The settings on record: HeLa MKP-3 transfected, phospho-Erk imaging KS statistic, at 10 µM.
The target in test [4] is Dual specificity protein phosphatase 6 (Homo sapiens) (UniProt Q16828). Described as above. As to conditions: HeLa MKP-3 transfected, phospho-Erk imaging KS statistic, at 10 µM, stronger effect = higher value.
Dual specificity protein phosphatase 6 (Homo sapiens), sequence (Q16828 whole entry, looked up): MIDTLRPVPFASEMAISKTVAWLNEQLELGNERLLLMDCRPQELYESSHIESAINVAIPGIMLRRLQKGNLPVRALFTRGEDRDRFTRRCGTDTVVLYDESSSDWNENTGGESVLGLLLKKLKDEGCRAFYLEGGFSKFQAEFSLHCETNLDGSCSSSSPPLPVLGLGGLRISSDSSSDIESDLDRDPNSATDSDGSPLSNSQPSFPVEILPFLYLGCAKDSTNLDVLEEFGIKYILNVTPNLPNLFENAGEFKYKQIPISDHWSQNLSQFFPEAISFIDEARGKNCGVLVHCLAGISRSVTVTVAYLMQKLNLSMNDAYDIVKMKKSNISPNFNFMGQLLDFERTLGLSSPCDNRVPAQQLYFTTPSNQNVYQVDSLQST
The target of test [5] is Voltage-gated potassium channel subunit beta-2 (Rattus norvegicus) (UniProt P62483). The test can be described thus: KvBeta enzyme negative modulators, primary screen, biochemical, NADPH fluorescence (AID 622;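 active = fluorescence slope higher than the sample average by over 3 SD, cut at about -0.22 in these data, passing the limit was not always enough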;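 note: slope of raw intensity against log time taken from 70 to 1610 s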). The settings on record: recombinant KvBeta, 4-cyanobenzaldehyde reduction, at 10 µM, stronger effect = higher value.
Voltage-gated potassium channel subunit beta-2 (Rattus norvegicus), sequence (P62483 whole entry, looked up): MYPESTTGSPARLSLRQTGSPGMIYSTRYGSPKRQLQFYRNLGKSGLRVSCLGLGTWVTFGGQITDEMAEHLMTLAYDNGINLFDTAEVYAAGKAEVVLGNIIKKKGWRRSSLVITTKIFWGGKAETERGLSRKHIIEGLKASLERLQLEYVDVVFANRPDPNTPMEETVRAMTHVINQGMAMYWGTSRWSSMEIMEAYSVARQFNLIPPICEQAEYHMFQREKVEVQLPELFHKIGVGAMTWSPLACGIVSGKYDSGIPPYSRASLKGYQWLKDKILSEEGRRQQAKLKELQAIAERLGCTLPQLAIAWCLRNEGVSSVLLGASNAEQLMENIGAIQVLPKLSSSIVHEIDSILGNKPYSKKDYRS
Test [6] has the same target. The test can be described thus: KvBeta positive modulators, primary screen, biochemical, NADPH fluorescence (AID 623;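 active = NADPH fluorescence slope more negative than the mean of all samples by about 3 SD, 99.7% confidence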;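 note: fluorescence intensity change per second fitted from 20 to 320 s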). As to conditions: Recombinant KvBeta, NADPH fluorescence decrease slope, 10 min; at 10 µM; stronger effect = lower value.
The target of test [7] is Alpha-2C adrenergic receptor (Homo sapiens) (UniProt P18825). The test can be described thus: modulators of alpha2C/GIRK thallium flux, primary screen, cell-based, HEK293 alpha2C/GIRK1/2 (AID 624;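 active = fluorescence slope after compound addition differing from the mean of all screened samples at 99.7% confidence, in either direction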;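 note: slope of fluorescence ratio to pre-addition baseline per second over 15 to 24 s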). As to conditions: thallium flux BTC fluorescence, at 10 µM, actives lie on both sides.
Alpha-2C adrenergic receptor (Homo sapiens), sequence (P18825 whole entry, looked up): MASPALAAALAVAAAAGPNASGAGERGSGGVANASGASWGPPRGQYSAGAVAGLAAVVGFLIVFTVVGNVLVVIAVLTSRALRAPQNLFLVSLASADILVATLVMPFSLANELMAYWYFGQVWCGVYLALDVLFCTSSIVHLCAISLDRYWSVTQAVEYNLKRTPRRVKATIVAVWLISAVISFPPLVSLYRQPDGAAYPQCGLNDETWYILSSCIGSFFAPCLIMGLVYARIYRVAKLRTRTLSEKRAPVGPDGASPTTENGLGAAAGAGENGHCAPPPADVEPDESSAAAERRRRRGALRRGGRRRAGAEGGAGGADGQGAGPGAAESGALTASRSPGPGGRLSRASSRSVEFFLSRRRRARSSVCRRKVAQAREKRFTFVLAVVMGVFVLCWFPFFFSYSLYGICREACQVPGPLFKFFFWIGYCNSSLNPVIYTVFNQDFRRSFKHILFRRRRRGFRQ
The nature of test [8]: inhibitors of larval lipid processing in zebrafish, primary screen, whole organism, PED6 fluorescence, gall bladder and intestine (AID 686).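 Note: larvae 5 to 7 days old with five fish per well; signal comes from phospholipase A2 cleavage of quenched PED6 carried via bile; overnight exposure to compound and PED6 before scoring.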 As to conditions: Zebrafish larvae PED6 lipid processing, fluorescence scoring.
A short description of test [9]: inhibitors of Chlamydomonas gravitaxis, primary screen, whole organism, Chlamydomonas reinhardtii, WT vs cilia-less mutant, absorbance, 96-well (AID 463189;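 active = inhibition at or above 50% relative to wild type and mutant plate controls; inactive = inhibition below 50%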;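 note: 0% = wild type cc124 cells in DMSO and 100% = ciliumless bld1 mutant cells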). As to conditions: OD600 absorbance, 2 days, at 10 µM, stronger effect = higher value.
Where [10] appears, read: measured here: cell density z-score.
Where [11] appears, read: measured here: nuclear c-Myc green intensity z-score.
Setting [12] is: measured here: nuclear pErk red intensity z-score, stronger effect = higher value.

Compound `CCOc1ccc(-n2c(O)c(C=Nc3ccc(N(CC)CC)cc3)c(=O)[nH]c2=O)cc1` had a cell count in test [1] of 366. Also, the inhibition was -4.7% (inactive) in test [1], -63.9% (inactive) in test [2], 14% (inactive) in [4] and -4.04% (inactive) in [9]. Moreover, the nuclei count in [2] amounted to 138%. Also, the z-score in [3] (setting [10]) is 0.258; in [3] (setting [11]) it was -1.14; in [3] (setting [12]), 0.567. Further, the fluorescence slope in test [5] was -0.361 (inactive). For the same compound, the NADPH fluorescence slope in test [6] is -0.000118 (inactive). Moreover, the slope in test [7] is -0.0068 (active). Further, in test [8], the result was inactive.
In the case of `O=c1[nH]c(O)c(C=NC2CCN(Cc3ccccc3)CC2)c(=O)[nH]1`, the cell count in [1] stood at 422. Also, the inhibition in test [1] is 0.5% (inactive); in [2] it was -125% (inactive); in test [4], 4.25% (inactive); in test [9], -1.61% (inactive). The nuclei count in test [2] is 167%. Besides, the z-score is 0.26 in [3] (setting [10]), -1.34 in [3] (setting [11]) and -0.141 in [3] (setting [12]). Besides, the fluorescence slope in test [5] was -0.409 (inactive). For the same compound, the NADPH fluorescence slope in [6] is -7.4e-05 (inactive). Besides, in [7], the slope is 0.00643 (inactive). Moreover, the call in [8] was inactive.
In the case of `CC(=C1C(=O)c2ccccc2C1=O)N1CCN(CCN=Cc2c(O)n(C)c(=O)n(C)c2=O)CC1`, the cell count in [1] is 584. Further, the inhibition in test [1] was -2.8% (inactive); in [2], -90.4% (inactive); in test [4], 1.98% (inactive); in [9], 18.5% (inactive). The nuclei count in [2] was 138%. The z-score in test [3] (setting [10]) is -0.147; in test [3] (setting [11]), 0.321; in test [3] (setting [12]) it was 0.747. Besides, in test [5], the fluorescence slope was -0.482 (inactive). Also, the NADPH fluorescence slope in [6] was -2e-05 (inactive). Besides, the slope in test [7] is 0.00537 (inactive). The result in test [8] was inactive.
For `C=CCC1(CN2CCCCCC2=O)C(=O)NC(=O)NC1=O`, the cell count in test [1] turned out to be 656. For the same compound, the inhibition is 4% (inactive) in test [1], -118% (inactive) in test [2], 11.3% (inactive) in test [4] and -7.71% (inactive) in test [9]. For the same compound, in test [2], the nuclei count came out at 148%. Moreover, the z-score in test [3] (setting [10]) is -0.0973; in test [3] (setting [11]) it was 0.0168; in test [3] (setting [12]), -1.06. Besides, in test [5], the fluorescence slope is -0.517 (inactive). Moreover, the NADPH fluorescence slope in test [6] is -6.8e-05 (inactive). Further, in test [7], the slope is 0.00505 (inactive). Further, in test [8], the call was inactive.
Compound `COc1cccc(-n2c(O)c(C=NCCN3CCOCC3)c(=O)[nH]c2=O)c1` registered a cell count in test [1] of 512. Moreover, the inhibition in test [1] is -1.1% (inactive); in test [2], -10.1% (inactive); in test [4] it was -5.26% (inactive); in test [9], -13% (inactive). The nuclei count in [2] came to 92.8%. In addition, the z-score in test [3] (setting [10]) was -1.1; in test [3] (setting [11]) it was 2.1; in test [3] (setting [12]), 0.315. The fluorescence slope in [5] is -0.386 (inactive). Moreover, the NADPH fluorescence slope in test [6] was -1.1e-05 (inactive). Moreover, the slope in test [7] was 0.00613 (inactive). The compound was classed as inactive in test [8].
`O=C1NCCN2CCCC12` (centres undefined) displayed a cell count in test [1] of 549. For the same compound, the inhibition in [1] is -10.8% (inactive); in [2] it was -50.9% (inactive); in test [4] it was -0.608% (inactive); in test [9] it was 13.6% (inactive). In [2], this compound registered a nuclei count of 158%. For the same compound, the z-score is -1.06 in test [3] (setting [10]), -1.18 in [3] (setting [11]) and 1.73 in test [3] (setting [12]). For the same compound, in test [5], the fluorescence slope was -0.497 (inactive). Also, in [6], the NADPH fluorescence slope was -0.000122 (inactive). Further, the slope in test [7] is 0.00514 (inactive). In addition, the compound was classed as inactive in test [8].
For the compound `COc1cc2[nH]c(=O)n(-c3cccc(Cl)c3)c(=O)c2cc1OC`, in test [1], the cell count was 636. For the same compound, the inhibition was -0.6% (inactive) in test [1], -128% (inactive) in test [2], -1.12% (inactive) in [4] and -6.85% (inactive) in test [9]. The compound also gave a nuclei count in test [2] of 159%. Moreover, the results for the z-score in [3] (setting [10]), in test [3] (setting [11]) and in test [3] (setting [12]) were 0.96, -1.11 and 1.07, respectively. Also, the fluorescence slope in test [5] was -0.467 (inactive). For the same compound, the NADPH fluorescence slope in test [6] was -0.000203 (inactive). Besides, the slope in test [7] is 0.00492 (inactive). The call in [8] was inactive.
Compound `CCCc1nc2ccccc2c(=O)n1-c1ccccc1OC` gave a cell count in test [1] of 587. Further, the inhibition in [1] was -5.2% (inactive); in test [2], -140% (inactive); in test [4], -4.78% (inactive); in test [9] it was -2.29% (inactive). The nuclei count in test [2] turned out to be 134%. Moreover, the z-score in test [3] (setting [10]) was -0.589; in test [3] (setting [11]), -0.508; in test [3] (setting [12]), -0.325. In test [5], the fluorescence slope was -0.375 (inactive). Also, in [6], the NADPH fluorescence slope was -2e-05 (inactive). In [7], the slope was 0.00541 (inactive). Further, in [8], the compound was classed as inactive.
In test [1], `CC(=O)OC1N=C(c2ccccc2)c2ccccc2NC1=O` (centres undefined) showed a cell count of 428. The inhibition in [1] was -3.5% (inactive); in [2], 14.8% (inactive); in test [4], 6.04% (inactive); in [9] it was 12.3% (inactive). In test [2], this compound came in with a nuclei count of 88.8%. Further, the z-score was 0.0297 in test [3] (setting [10]), -1.27 in [3] (setting [11]) and -0.528 in test [3] (setting [12]). Besides, the fluorescence slope in test [5] is -0.509 (inactive). Also, the NADPH fluorescence slope in test [6] was -5.2e-06 (inactive). Also, the slope in [7] is 0.00675 (inactive). Also, the outcome in test [8] was inactive.
Compound `CCN(CC)c1ccc(N=Cc2c(O)n(-c3ccccc3C)c(=O)[nH]c2=O)cc1` displayed a cell count in test [1] of 337. The inhibition in test [1] was 3.8% (inactive); in [2], -48.3% (inactive); in test [4] it was 7.01% (inactive); in test [9], 24.7% (inactive). This compound also returned a nuclei count in [2] of 172%. Also, the z-score in test [3] (setting [10]) is -0.126; in test [3] (setting [11]), 0.959; in test [3] (setting [12]), 0.0511. Moreover, the fluorescence slope in test [5] was -0.394 (inactive). In addition, in test [6], the NADPH fluorescence slope was -0.000163 (inactive). The slope in test [7] was 0.00909 (inactive). In addition, the outcome in test [8] was inactive.
For the compound `CN1CCc2nc(SCC(=O)OC(C)(C)C)c(C#N)cc2C1`, in test [1], the cell count amounted to 606. Moreover, the inhibition in [1] was -21.6% (inactive); in test [2] it was -56.3% (inactive); in test [4] it was 16% (inactive); in test [9], 102% (active). In test [2], this compound registered a nuclei count of 178%. The z-score was -1.57 in [3] (setting [10]), -0.211 in test [3] (setting [11]) and 0.501 in [3] (setting [12]). Moreover, the fluorescence slope in test [5] is -0.316 (inactive). For the same compound, the NADPH fluorescence slope in test [6] was -4.7e-05 (inactive). The slope in test [7] was 0.00437 (inactive). The result in [8] was inactive.
For the compound `O=c1[nH]c2ccccc2c(=O)n1-c1cccc(Cl)c1`, in test [1], the cell count came to 545. The inhibition was -5.4% (inactive) in [1], 40% (inactive) in test [2], -18.6% (inactive) in [4] and 11.1% (inactive) in test [9]. In [2], this compound came in with a nuclei count of 129%. Further, the values for the z-score in [3] (setting [10]), in test [3] (setting [11]) and in [3] (setting [12]) were -1.11, 2.35 and 0.728, respectively. Moreover, the fluorescence slope in test [5] is -0.461 (inactive). Moreover, the NADPH fluorescence slope in test [6] is -7e-06 (inactive). In addition, the slope in test [7] was 0.00622 (inactive). For the same compound, in test [8], the outcome was inactive.
In turn, `CCCCOCCCn1c(N)c(C(=O)OCCOC)c2nc3ccccc3nc21` showed a cell count in test [1] of 525. For the same compound, the inhibition in [1] was -11.4% (inactive); in test [2], -48% (inactive); in test [4] it was 15.5% (inactive); in test [9] it was 29.3% (inactive). The nuclei count in test [2] was 152%. In addition, the z-score was -0.11 in test [3] (setting [10]), -0.345 in test [3] (setting [11]) and 0.203 in [3] (setting [12]). The fluorescence slope in test [5] is -0.052 (inactive). Besides, the NADPH fluorescence slope in test [6] is -3.5e-06 (inactive). In [7], the slope was 0.00403 (inactive). Moreover, the compound was classed as inactive in test [8].
